Tau fluor counter: counter-screen for tau fibril formation inhibitors. tau K18 P301L Alexa594 fluorescence, heparin fibrillization. actives 0.93% (n = 280,000). Potency, µM (doses to about 57.7 µM), for inactives: top-dose activity change, negative = decrease. AID 1463; note: potency is the fitted concentration of half-maximal effect; % is set by controls: 0 for no effect and ±100 for the full control effect; nearly all actives have a fitted effect of over 55% in size
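Human tau K18 P301L (15 uM unlabeled, 0.24 uM Alexa 594-labeled) in 100 mM sodium acetate pH 7 with 20 uM heparin, 6 hr at 37 C. ThT 30 uM added, 1 hr ambient; Alexa 594 FP and total fluorescence read at 555/632 nm.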
Coupling enz: coupling enzyme interference in Giardia aldolase counter-screen; coupling enzyme system counterscreen, AmpLite Red fluorescence; activity change, negative = inhibition, % at 58.2 µM, hits read low; actives 0.67% (n = 290,000); AID 2472; in the data active = activity change below about -30%; note: % is set by controls: 0 for no effect and ±100 for the full control effect
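Counterscreen of the coupled detection system alone, without aldolase: glyceraldehyde-3-phosphate coupling enzymes plus AmpLite Red readout. Compounds at 57.5 uM final, 10 min RT preincubation, 20 min RT reaction, fluorescence 525/598 nm.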
Tau fibril FP: blocks human tau fibril formation measured by polarization; P10636; K18 P301L tau heparin fibrillization, Alexa594 FP, 6 h; Potency, µM (series often up to 57.7 µM), inactives show top-dose activity, negative = inhibition, hits mostly inhibitors; actives 0.39% (n = 280,000); note: potency is the fitted concentration of half-maximal effect; % is set by controls: 0 for no effect and ±100 for the full control effect; nearly all actives have a fitted effect of over 55% in size
Target sequence (P10636 561-689 P618L limits assumed): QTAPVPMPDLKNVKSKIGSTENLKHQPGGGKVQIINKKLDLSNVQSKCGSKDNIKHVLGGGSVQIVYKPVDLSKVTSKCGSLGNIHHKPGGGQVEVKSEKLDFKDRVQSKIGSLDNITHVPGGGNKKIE
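Quantitative HTS format: compounds meet 15 uM recombinant K18 P301L tau and Alexa 594-tau tracer in 100 mM sodium acetate pH 7; 20 uM heparin triggers fibrillization at 37 C over 6 hr; FP gives the signal.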
Tau ThT inhib: tau fibrillization inhibition (ThT binding); AID 1460; recombinant tau K18 P301L, heparin-induced fibrillization, ThT fluorescence; Potency, µM (highest dose often 57.4 µM), for inactives: top-dose activity, negative = inhibition, most hits filed as inhibitors; actives 2.1% (n = 270,000); P10636; note: potency is the fitted concentration of half-maximal effect; % is set by controls: 0 for no effect and ±100 for the full control effect; nearly all actives have a fitted effect of over 55% in size
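ThT emission at 510 nm, taken 1 hr after adding 30 uM dye, quantifies aggregates formed when 20 uM heparin acts on human tau K18 P301L for 6 hr at 37 C.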
USP1 inh: inhibitors of human USP1/UAF1 deubiquitinase; Potency, µM (highest dose often 57.1 µM), for the others: top-dose activity change, negative = inhibition, actives largely listed as inhibitors; AID 743255; recombinant USP1/UAF1, Ub-Rhodamine cleavage fluorescence; O94782; actives 0.23% (n = 390,000); note: potency is the fitted concentration of half-maximal effect; % is set by controls: 0 for no effect and ±100 for the full control effect; nearly all actives have a fitted effect of over 60% in size
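In this screen, compounds sit with the deubiquitinase complex (1nM) for 15 min at room temperature before Ub-Rho is added at 150nM final. Fluorescence rise is then followed for 6 reads every 60 seconds.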
Tau TEM fibril: Inhibits tau K18 fibrillization by TEM grading; AID 1719; shares compounds with Tau ThT inhib; fibril grade (0 = clumped fibrils, 4 = only tiny pieces) (concentration not given with the values); recombinant tau K18 P301L fibrillization, TEM grading; stronger effect = higher value; actives 70% (n = 45);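 active = compounds whose electron micrographs showed tau fibrils broken into shorter filaments or fragments, graded high on fibril breakup; inconclusive = micrographs gave an unclear fibril picture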
tau sediment: reduces sedimented tau K18 P301L aggregates. shares compounds with Tau ThT inhib. recombinant tau K18 P301L (four-repeat tau fragment), sedimentation SDS-PAGE densitometry. inhibition, % at 100 µM. actives 50% (n = 110); in the data active = inhibition above about 40%; inconclusive = no clear call, values can overlap the other calls; inactive = below about 18%
* = called active by the depositor; u = inconclusive; x = no result given; [ ] = dose if it differs, or a comment. This is a sample that favours compounds with a hit; in the whole collection about 2.3% have one here. Unless noted, calls come from the whole dose curve; as a rule, active = well fitted curve in the direction sought with a large enough effect; inconclusive = small, poorly fitted or top-dose-only effect, or another doubt; inactive = no such curve, though single readings can be large; an effect the other way counts as inactive or inconclusive.

SMILES | Tau fluor counter | Coupling enz | Tau fibril FP | Tau ThT inhib | USP1 inh | others
Nc1scc2c(CO)nn(-c3ccccc3)c(=O)c12 | x | x | x | x | x | tau sediment=81.0*
Cc1ccc(SCc2cc(=O)n(C)[nH]2)cc1 | u | 2.0 | u | 2.24µM* | -5.4% | tau sediment=14.0
CC(C)(C)c1ccc(NC(=O)N2CCN(c3ccc([N+](=O)[O-])cn3)CC2)cc1 | u | -2.3 | u | u | -8.8% | tau sediment=15.0
COCCN1CCn2c(nc3cc(NC(C)=O)ccc32)C1 | x | -1.4 | x | x | -5.7%
Oc1ccc(Br)cc1/C=N/Nc1nc(N2CCCCC2)nc(N2CCOCC2)n1 | u | -5.2 | u | -0.7% | -12.3%
Nc1scc2c(C(=O)N3CCOCC3)nn(-c3ccccc3)c(=O)c12 | x | x | x | x | x | tau sediment=89.0*
O=C(Cc1ccccc1)Nc1sc2c(c1C(=O)Nc1ccc(Cl)cc1)CCCC2 | -24.1% | x | u | 8.91µM* | -25.4% | Tau TEM fibril=2*;tau sediment=61.0*
O=C(Nc1ccc([N+](=O)[O-])cc1)Nc1ccc(N2CCOCC2)c2nonc12 | u | -18.3 | -3.7% | 0.891µM* | 0.6%
CCN(CC)c1ccc(NC(=O)/C=C\c2ccccc2Cl)cc1 | 8.91µM*[quencher] | -0.3 | 22.8% | 3.98µM* | u
COc1ccc2[nH]cc(CCNc3ccnc(-c4ccc(N(C)C)cc4)n3)c2c1 | x | -1.3 | x | x | x
Cc1ccc(-n2c3nc(=O)[nH]c(=O)c-3cc3cc([N+](=O)[O-])ccc32)cc1 | 1.8% | -33.9* | -2.0% | -0.3% | -17.3%
NCCc1ccc(O)c(O)c1 | -28.3% | -8.8 | u | u | 13.0% | tau sediment=15.0
C=C1CCN(C(Cc2ccccc2)C(=O)O)S(=O)(=O)c2ccccc21 (centres undefined) | x | 6.1 | x | x | x
COc1ccc(S(=O)(=O)N2CCC(C(=O)Nc3ccccc3N3CCCCC3)CC2)cc1OC | x | -4.1 | x | x | -23.8%
Cc1ccc(C(=O)NCCSc2c(C)[nH]c3ccccc23)cc1[N+](=O)[O-] | -3.5% | -6.9 | -1.1% | 4.2% | -24.9%
COc1ccc(Nc2nc(-c3ccc4c(c3)NC(=O)CO4)cs2)cc1 | 12.6µM*[quencher] | -7.8 | -1.6% | 7.94µM* | -10.6%
CCOC(=O)c1nn(-c2ccccc2)c(=O)c2c(NC(C)=O)scc12 | -6.8% | -6.2 | -4.0% | 2.2% | -5.5% | tau sediment=11.0
O=S1c2ccccc2Nc2ccccc21 | x | x | x | x | -30.0%
CN(C(=S)Nc1cccnc1)c1ccc(O)cc1 | u | -33.3* | 3.16µM* | 2µM* | -3.6% | Tau TEM fibril=2*;tau sediment=51.0*
Nc1ccc(-c2ccc3ccccc3n2)cc1 | u | -3.8 | 13.0% | u | x | tau sediment=10.0
Cc1ccc(S(=O)(=O)N2CCC(C(=O)C3C(=O)CC(C)(C)CC3=O)CC2)cc1 | -3.9% | -1.1 | -3.2% | -3.3% | -3.0%
COC(=O)c1ccc(NC(=O)CC2C(=O)N(c3cccc(OC)c3)C(=O)N2C(C)C)cc1 (centres undefined) | -22.2% | x | -6.7% | u | -12.6%
O=S(=O)(c1ccc2nc(-c3ccco3)c(-c3ccco3)nc2c1)N1CCOCC1 | 3.98µM*[quencher] | -44.7* | 8.91µM* | 3.98µM* | -17.4% | Tau TEM fibril=2*;tau sediment=58.0*
CC12CN3CC(C)(CN(C1)C3c1ccc(OCc3ccccc3)cc1)C2=O (centres undefined) | -11.8% | x | 0.8% | -6.8% | -13.7%
Cn1[nH]c(CSc2ccc(Cl)cc2)cc1=O | u | 7.0 | u | u | 0.2% | tau sediment=16.0
Nc1nn(-c2ccccc2)c(=O)c2c(N)scc12 | x | x | x | x | x | tau sediment=86.0*
O=C(O)CSc1cc(NS(=O)(=O)c2cccc([N+](=O)[O-])c2)c2ccccc2c1O | u | -40.4* | 3.98µM* | 1.78µM* | 17.8µM* | Tau TEM fibril=4*;tau sediment=79.0*
